Results reported in ChEMBL document CHEMBL1961873, “Compounds: GSK PKIS; Assays: Nanosyn kinase panel” (2012).

Experiments:
[1] = target: T1, Inhibitor of nuclear factor kappa-B kinase subunit epsilon (Homo sapiens) (UniProt Q14164); details: at 1 µM;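 note: reported values are averaged percent inhibition figures against human IKKε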
T1 sequence (whole entry): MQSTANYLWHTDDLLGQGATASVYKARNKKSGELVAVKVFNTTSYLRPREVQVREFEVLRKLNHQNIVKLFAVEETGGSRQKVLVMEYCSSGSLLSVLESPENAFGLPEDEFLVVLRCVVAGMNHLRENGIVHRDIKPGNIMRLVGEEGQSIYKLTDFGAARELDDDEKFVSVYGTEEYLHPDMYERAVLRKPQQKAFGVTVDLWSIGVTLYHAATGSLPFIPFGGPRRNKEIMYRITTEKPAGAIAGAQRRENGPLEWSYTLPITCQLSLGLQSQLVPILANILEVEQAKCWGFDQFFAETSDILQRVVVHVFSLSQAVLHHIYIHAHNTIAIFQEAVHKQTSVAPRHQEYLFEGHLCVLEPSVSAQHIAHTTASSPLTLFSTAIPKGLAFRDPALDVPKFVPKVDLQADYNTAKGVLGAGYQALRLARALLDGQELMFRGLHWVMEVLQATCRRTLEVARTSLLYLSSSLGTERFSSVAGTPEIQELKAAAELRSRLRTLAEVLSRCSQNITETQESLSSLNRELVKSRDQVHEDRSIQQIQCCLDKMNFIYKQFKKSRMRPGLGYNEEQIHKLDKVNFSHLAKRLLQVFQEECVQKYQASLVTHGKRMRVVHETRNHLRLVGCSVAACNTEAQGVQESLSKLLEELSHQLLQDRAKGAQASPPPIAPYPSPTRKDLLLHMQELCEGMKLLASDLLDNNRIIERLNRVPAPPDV

[2] = target: T2, Serine/threonine-protein kinase Nek1 (Homo sapiens) (UniProt Q96PY6); details: at 0.1 µM
T2 sequence (whole entry): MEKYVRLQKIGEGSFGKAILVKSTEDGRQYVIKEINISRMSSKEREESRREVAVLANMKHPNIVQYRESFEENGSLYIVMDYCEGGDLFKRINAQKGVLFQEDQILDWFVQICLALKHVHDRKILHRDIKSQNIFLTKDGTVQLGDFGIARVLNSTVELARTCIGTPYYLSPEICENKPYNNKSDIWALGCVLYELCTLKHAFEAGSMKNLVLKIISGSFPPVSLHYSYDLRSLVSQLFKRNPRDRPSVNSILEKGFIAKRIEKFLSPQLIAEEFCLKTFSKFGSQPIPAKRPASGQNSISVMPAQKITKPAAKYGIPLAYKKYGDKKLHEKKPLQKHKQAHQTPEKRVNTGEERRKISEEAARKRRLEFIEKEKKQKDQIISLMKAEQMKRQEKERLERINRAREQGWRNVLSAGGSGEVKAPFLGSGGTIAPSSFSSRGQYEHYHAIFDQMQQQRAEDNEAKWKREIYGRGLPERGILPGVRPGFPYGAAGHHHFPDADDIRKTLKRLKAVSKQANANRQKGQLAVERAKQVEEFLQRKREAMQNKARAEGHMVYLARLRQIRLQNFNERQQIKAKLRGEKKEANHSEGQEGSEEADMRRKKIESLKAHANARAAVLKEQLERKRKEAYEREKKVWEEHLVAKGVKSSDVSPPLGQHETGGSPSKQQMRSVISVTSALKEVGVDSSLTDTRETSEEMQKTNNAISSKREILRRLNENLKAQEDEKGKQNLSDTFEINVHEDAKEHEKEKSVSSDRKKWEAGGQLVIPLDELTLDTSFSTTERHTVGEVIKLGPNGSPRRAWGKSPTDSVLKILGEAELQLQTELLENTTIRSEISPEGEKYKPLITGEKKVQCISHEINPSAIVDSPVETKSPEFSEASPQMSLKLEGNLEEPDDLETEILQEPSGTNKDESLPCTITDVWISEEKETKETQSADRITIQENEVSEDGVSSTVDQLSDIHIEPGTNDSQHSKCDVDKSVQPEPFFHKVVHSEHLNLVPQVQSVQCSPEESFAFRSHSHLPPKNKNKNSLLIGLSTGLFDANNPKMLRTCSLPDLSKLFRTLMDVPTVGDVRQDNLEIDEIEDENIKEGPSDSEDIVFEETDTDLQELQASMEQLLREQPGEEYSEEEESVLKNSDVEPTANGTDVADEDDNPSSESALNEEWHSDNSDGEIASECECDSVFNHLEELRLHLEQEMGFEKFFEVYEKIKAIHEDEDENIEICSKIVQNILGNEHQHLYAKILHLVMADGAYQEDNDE

[3] = target: T2, Serine/threonine-protein kinase Nek1 (Homo sapiens); details: at 1 µM
[4] = target: T3, Serine/threonine-protein kinase Nek2 (Homo sapiens) (UniProt P51955); details: at 0.1 µM
T3 sequence (whole entry): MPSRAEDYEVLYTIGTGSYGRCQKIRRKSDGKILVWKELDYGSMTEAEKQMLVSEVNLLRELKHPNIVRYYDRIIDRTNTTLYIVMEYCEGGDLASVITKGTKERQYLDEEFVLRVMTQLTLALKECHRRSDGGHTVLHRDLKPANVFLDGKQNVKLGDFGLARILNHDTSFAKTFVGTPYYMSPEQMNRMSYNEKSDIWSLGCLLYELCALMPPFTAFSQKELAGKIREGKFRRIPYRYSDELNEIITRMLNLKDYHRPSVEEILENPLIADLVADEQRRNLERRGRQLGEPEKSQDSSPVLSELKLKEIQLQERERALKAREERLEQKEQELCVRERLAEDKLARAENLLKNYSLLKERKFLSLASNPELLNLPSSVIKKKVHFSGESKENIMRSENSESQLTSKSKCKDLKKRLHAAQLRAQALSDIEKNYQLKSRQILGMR

[5] = target: T3, Serine/threonine-protein kinase Nek2 (Homo sapiens); details: at 1 µM
[6] = target: Serine/threonine-protein kinase Nek6 (Homo sapiens) (UniProt Q9HC98); details: at 0.1 µM
[7] = target: Serine/threonine-protein kinase Nek6 (Homo sapiens) (UniProt Q9HC98); details: at 1 µM
[8] = target: Serine/threonine-protein kinase Nek7 (Homo sapiens) (UniProt Q8TDX7); details: at 0.1 µM
[9] = target: Serine/threonine-protein kinase Nek7 (Homo sapiens) (UniProt Q8TDX7); details: at 1 µM
[10] = target: T4, Serine/threonine-protein kinase Nek9 (Homo sapiens) (UniProt Q8TD19); details: at 0.1 µM
T4 sequence (whole entry): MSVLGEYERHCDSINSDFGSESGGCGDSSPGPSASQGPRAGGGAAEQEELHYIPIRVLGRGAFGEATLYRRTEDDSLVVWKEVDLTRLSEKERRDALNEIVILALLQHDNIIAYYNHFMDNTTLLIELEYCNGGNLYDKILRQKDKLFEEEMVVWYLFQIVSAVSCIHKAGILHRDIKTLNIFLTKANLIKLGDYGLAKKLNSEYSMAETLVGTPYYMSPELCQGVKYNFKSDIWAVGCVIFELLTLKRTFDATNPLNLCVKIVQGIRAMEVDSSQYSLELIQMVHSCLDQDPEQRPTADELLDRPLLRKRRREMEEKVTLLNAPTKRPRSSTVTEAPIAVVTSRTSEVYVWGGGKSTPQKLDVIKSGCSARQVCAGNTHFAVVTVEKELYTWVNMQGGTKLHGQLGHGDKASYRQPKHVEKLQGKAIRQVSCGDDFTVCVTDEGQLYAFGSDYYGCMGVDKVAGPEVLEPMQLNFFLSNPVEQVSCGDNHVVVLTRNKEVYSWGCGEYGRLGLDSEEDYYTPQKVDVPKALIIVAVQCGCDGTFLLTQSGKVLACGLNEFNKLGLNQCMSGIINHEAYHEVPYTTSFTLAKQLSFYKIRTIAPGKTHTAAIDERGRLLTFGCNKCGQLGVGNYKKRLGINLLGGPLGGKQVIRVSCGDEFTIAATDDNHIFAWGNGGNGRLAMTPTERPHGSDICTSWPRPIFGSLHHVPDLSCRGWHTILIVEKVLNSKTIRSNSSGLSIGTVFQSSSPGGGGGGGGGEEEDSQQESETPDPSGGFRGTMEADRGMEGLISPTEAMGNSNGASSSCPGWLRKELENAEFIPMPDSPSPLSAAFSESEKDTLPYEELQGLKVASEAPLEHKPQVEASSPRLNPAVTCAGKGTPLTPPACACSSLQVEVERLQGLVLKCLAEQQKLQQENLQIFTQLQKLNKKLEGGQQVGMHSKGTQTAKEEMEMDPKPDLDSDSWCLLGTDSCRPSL

[11] = target: T4, Serine/threonine-protein kinase Nek9 (Homo sapiens); details: at 1 µM
[12] = target: Serine/threonine-protein kinase PLK1 (Homo sapiens) (UniProt P53350); details: at 0.1 µM
[13] = target: Serine/threonine-protein kinase PLK1 (Homo sapiens) (UniProt P53350); details: at 1 µM
[14] = target: T5, Dual specificity protein kinase TTK (Homo sapiens) (UniProt P33981); details: at 0.1 µM
T5 sequence (whole entry): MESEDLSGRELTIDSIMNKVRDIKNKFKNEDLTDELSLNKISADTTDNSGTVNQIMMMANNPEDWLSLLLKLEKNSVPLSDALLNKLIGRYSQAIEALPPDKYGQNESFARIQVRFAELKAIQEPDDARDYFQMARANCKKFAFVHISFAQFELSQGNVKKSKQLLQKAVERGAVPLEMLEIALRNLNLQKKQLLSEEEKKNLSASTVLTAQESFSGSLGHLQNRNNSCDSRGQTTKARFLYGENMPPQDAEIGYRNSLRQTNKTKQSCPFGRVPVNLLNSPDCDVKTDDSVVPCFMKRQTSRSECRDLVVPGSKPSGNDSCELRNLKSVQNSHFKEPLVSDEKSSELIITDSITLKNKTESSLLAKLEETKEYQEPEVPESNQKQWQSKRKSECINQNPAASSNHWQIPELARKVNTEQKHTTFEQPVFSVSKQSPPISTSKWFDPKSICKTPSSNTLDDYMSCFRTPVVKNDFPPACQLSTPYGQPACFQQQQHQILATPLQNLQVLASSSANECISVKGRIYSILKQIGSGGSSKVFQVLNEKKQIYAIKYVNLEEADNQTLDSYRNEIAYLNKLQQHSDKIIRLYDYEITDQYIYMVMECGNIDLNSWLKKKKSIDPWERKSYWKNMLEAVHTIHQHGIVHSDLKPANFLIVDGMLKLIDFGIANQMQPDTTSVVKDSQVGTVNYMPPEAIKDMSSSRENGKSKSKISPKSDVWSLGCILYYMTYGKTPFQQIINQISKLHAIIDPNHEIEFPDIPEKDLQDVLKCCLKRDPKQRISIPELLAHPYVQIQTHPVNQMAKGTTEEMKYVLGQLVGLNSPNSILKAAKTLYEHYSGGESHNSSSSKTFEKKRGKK

[15] = tested on: T6, Receptor-type tyrosine-protein kinase FLT3 (Homo sapiens), P36888 [D835Y]; details: at 1 µM
T6 sequence (whole entry): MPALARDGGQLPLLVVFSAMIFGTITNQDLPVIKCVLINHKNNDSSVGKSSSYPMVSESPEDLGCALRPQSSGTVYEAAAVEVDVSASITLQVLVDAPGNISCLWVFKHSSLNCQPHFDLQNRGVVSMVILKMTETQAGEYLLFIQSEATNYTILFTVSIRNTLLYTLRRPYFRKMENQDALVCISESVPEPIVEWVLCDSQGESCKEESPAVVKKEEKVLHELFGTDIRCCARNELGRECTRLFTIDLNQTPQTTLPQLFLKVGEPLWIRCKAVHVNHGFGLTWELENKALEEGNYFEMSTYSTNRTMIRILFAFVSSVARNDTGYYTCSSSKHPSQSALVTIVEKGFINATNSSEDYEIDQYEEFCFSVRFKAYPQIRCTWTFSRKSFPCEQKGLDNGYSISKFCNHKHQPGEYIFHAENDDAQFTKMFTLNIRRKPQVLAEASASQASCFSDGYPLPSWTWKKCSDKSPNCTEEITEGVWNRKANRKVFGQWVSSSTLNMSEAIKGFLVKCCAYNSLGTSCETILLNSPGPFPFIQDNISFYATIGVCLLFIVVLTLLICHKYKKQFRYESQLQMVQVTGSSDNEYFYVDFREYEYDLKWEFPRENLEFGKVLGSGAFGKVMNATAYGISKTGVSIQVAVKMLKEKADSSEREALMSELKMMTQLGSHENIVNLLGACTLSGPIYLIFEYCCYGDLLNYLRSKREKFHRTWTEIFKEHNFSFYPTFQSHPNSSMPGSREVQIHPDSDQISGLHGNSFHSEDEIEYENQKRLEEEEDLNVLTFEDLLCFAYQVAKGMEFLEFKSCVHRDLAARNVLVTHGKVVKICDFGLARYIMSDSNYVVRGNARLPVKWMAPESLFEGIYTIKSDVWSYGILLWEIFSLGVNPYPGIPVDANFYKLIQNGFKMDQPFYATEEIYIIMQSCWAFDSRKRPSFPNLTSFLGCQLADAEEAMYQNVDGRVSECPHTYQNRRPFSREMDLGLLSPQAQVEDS

[16] = target: Vascular endothelial growth factor receptor 3 (Homo sapiens) (UniProt P35916); details: at 0.1 µM
[17] = target: Vascular endothelial growth factor receptor 3 (Homo sapiens) (UniProt P35916); details: at 1 µM
[18] = target: Macrophage colony-stimulating factor 1 receptor (Homo sapiens) (UniProt P07333); details: at 0.1 µM
[19] = target: Macrophage colony-stimulating factor 1 receptor (Homo sapiens) (UniProt P07333); details: at 1 µM
[20] = target: Tyrosine-protein kinase Fyn (Homo sapiens) (UniProt P06241); details: at 0.1 µM
Sequence of Tyrosine-protein kinase Fyn (Homo sapiens) (P06241 2-537 limits assumed): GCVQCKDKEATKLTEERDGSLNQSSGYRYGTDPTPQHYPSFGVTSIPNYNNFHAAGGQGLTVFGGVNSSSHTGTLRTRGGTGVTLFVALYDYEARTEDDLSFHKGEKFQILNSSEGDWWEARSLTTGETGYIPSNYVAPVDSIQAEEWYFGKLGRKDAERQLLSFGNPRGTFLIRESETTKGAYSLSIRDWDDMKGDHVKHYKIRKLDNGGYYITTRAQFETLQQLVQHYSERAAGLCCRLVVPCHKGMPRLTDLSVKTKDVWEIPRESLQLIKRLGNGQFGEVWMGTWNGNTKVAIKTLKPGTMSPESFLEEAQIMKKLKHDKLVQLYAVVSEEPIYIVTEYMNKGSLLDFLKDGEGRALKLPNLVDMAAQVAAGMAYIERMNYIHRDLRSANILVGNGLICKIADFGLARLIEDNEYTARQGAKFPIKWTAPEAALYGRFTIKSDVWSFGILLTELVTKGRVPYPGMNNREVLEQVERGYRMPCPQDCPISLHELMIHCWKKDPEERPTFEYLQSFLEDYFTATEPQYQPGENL

Sequence of Serine/threonine-protein kinase Nek7 (Homo sapiens) (Q8TDX7 whole entry, looked up): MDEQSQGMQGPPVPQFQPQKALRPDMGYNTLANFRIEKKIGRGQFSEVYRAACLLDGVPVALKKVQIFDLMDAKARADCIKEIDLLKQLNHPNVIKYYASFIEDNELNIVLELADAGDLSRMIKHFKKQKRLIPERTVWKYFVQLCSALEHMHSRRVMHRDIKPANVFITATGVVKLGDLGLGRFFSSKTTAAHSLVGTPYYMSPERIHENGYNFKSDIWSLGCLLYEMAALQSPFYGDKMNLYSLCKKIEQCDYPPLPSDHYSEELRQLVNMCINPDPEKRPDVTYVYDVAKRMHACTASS
Sequence of Vascular endothelial growth factor receptor 3 (Homo sapiens) (P35916 whole entry): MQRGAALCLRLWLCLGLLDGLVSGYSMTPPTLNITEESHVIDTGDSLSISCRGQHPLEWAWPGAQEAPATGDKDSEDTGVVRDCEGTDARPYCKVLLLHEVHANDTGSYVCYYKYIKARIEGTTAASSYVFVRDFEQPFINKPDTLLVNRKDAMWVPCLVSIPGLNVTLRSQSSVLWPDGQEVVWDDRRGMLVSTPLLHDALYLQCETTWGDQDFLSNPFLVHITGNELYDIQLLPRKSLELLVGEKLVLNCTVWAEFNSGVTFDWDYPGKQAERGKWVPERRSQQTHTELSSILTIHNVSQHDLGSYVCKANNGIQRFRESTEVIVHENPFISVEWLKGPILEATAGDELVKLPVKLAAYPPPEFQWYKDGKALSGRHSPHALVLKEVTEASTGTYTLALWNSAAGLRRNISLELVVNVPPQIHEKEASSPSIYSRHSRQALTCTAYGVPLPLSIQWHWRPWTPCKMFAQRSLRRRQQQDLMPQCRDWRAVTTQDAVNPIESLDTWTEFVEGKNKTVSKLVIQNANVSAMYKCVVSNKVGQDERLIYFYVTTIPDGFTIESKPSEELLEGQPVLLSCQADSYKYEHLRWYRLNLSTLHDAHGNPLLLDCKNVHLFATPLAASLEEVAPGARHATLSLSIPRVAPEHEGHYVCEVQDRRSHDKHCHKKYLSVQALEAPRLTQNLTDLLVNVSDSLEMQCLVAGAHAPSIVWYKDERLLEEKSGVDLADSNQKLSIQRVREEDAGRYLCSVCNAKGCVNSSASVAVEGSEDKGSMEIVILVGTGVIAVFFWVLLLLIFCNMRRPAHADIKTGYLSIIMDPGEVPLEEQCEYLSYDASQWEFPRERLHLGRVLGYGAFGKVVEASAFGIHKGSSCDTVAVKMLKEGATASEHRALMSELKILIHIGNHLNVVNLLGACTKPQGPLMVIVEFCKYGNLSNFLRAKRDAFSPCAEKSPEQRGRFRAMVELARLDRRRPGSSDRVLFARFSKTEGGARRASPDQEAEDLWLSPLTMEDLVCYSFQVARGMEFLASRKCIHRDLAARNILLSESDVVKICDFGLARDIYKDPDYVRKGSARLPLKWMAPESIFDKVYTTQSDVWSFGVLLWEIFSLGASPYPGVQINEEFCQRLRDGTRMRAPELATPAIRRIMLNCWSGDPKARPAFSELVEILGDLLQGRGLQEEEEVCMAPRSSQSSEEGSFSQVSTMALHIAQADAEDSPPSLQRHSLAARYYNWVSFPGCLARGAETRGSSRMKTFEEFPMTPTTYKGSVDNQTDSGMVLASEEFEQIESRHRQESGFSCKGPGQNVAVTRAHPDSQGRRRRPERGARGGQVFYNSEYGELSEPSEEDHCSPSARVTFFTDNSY
Sequence of Macrophage colony-stimulating factor 1 receptor (Homo sapiens) (P07333 whole entry): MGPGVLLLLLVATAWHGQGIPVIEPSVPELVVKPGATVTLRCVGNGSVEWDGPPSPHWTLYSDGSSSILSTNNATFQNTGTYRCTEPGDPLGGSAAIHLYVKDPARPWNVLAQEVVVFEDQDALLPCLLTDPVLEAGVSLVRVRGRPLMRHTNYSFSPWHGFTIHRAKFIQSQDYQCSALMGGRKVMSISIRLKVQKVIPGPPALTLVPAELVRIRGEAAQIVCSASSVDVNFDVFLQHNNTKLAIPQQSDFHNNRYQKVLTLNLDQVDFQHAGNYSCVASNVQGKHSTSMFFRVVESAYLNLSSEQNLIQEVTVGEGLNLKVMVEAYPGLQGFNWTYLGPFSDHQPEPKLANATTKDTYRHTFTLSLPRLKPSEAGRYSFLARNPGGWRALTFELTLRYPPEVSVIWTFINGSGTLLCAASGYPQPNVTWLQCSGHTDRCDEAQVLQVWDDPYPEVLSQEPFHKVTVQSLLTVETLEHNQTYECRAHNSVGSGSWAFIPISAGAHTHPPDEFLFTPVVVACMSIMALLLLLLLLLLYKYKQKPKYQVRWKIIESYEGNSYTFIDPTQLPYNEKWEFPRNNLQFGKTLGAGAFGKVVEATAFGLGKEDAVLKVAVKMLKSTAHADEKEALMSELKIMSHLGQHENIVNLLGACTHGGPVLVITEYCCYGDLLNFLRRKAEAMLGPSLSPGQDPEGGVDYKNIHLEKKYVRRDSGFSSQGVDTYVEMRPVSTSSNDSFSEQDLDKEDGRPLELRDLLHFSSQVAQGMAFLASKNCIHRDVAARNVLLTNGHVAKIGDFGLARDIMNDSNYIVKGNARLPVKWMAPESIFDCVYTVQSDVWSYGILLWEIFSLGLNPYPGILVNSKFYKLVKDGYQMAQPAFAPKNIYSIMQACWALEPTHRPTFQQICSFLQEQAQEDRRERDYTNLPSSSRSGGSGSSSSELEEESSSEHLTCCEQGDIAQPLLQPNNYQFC
Sequence of Serine/threonine-protein kinase PLK1 (Homo sapiens) (P53350 whole entry): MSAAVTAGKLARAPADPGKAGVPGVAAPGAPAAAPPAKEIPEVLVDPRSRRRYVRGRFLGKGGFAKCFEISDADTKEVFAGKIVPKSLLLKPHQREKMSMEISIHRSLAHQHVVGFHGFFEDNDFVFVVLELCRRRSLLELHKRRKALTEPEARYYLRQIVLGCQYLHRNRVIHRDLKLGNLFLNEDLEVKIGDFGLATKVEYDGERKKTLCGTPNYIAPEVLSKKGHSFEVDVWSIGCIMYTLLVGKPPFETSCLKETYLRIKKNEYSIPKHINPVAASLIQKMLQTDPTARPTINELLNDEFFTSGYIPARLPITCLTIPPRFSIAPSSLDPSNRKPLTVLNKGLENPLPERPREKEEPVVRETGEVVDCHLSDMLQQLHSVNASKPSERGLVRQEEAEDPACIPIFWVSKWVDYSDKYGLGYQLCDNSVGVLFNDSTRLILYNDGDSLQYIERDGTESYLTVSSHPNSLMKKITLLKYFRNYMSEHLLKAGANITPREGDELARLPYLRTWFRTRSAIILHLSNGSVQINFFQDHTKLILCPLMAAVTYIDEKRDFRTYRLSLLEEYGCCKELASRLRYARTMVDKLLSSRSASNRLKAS
Sequence of Serine/threonine-protein kinase Nek6 (Homo sapiens) (Q9HC98 whole entry): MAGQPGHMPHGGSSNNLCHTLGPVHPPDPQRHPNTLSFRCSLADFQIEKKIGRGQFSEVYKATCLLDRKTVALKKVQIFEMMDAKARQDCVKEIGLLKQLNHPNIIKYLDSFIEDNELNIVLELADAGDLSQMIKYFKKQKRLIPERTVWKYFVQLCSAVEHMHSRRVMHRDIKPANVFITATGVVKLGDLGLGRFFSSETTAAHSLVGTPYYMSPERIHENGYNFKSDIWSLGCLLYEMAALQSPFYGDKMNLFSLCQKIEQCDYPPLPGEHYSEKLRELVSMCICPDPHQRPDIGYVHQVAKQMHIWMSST

Row | Compound | inhibition [1] [%] | inhibition [2] [%] | inhibition [3] [%] | inhibition [4] [%] | inhibition [5] [%] | inhibition [6] [%] | inhibition [7] [%] | inhibition [8] [%] | inhibition [9] [%] | inhibition [10] [%] | inhibition [11] [%] | inhibition [12] [%] | inhibition [13] [%] | inhibition [14] [%] | inhibition [15] [%] | inhibition [16] [%] | inhibition [17] [%] | inhibition [18] [%] | inhibition [19] [%] | inhibition [20] [%]
1 | O=S(=O)(CCNCc1ccc(-c2ccc3ncnc(Nc4ccc(OCc5cccc(F)c5)c(Cl)c4)c3c2)o1)c1ccccc1 | 7.29 | 3.48 | 5.88 | 5.1 | 7.03 | 4.21 | 2.74 | 3.88 | 5.26 | 4.93 | 4.64 | 6 | 5.8 | 7.34 | -1.66 | 4.59 | 7.11 | 2.22 | 8.85 | 2.58
2 | Cc1cccc2c1NC(=O)/C2=N\Nc1ccc(S(N)(=O)=O)cc1 | 3.85 | 1 | 3.8 | 2.64 | 2.64 | 2.04 | 1.65 | 2.43 | 2.36 | 4.06 | 3.99 | 0.77 | 2.15 | 1.78 | 10.5 | 3.59 | -0.85 | 2.22 | 7.87 | 2.11
3 | NC(=O)c1sc(-n2cnc3ccc(C(F)(F)F)cc32)cc1OCc1ccccc1Br | 6.28 | 3 | 3.1 | 4.34 | 5.43 | 3.44 | 3.3 | 5.57 | 3.81 | 8.05 | 28.9 | 81.4 | 94.3 | 8.68 | 5.89 | -1.7 | 3.99 | 0.91 | 3.49 | 2.36
